The values below come from PubChem BioAssay AID602261 (Sanford-Burnham Center for Chemical Genomics, 2012).

SMILES strings stand for the structures. Screen size: about 360,000 compounds; about 2,400 (0.67%) were called active. Many of the other results were omitted from the sample, so actives are more common in it than they were. Values without a mark were called inactive.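 Rule for the calls: active = compounds whose normalised, plate-corrected inhibition of enzyme fluorescence in the single-dose primary screen is 50% or more; inactive = the rest.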

The test deals with Fatty acid synthase (Homo sapiens) (UniProt P49327). Put plainly: inhibition of human FAS-TE enzyme activity – biochemical, fluorescence intensity, uHTS, primary screen (AID 602261).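 Note: 0% = DMSO with enzyme and 100% = substrate without enzyme.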 To be noted: recombinant FAS-TE, OMFH fluorogenic substrate, fluorescence endpoint; at 15 µM; active compounds read high.
Chain of Fatty acid synthase (Homo sapiens) (P49327 whole entry, looked up): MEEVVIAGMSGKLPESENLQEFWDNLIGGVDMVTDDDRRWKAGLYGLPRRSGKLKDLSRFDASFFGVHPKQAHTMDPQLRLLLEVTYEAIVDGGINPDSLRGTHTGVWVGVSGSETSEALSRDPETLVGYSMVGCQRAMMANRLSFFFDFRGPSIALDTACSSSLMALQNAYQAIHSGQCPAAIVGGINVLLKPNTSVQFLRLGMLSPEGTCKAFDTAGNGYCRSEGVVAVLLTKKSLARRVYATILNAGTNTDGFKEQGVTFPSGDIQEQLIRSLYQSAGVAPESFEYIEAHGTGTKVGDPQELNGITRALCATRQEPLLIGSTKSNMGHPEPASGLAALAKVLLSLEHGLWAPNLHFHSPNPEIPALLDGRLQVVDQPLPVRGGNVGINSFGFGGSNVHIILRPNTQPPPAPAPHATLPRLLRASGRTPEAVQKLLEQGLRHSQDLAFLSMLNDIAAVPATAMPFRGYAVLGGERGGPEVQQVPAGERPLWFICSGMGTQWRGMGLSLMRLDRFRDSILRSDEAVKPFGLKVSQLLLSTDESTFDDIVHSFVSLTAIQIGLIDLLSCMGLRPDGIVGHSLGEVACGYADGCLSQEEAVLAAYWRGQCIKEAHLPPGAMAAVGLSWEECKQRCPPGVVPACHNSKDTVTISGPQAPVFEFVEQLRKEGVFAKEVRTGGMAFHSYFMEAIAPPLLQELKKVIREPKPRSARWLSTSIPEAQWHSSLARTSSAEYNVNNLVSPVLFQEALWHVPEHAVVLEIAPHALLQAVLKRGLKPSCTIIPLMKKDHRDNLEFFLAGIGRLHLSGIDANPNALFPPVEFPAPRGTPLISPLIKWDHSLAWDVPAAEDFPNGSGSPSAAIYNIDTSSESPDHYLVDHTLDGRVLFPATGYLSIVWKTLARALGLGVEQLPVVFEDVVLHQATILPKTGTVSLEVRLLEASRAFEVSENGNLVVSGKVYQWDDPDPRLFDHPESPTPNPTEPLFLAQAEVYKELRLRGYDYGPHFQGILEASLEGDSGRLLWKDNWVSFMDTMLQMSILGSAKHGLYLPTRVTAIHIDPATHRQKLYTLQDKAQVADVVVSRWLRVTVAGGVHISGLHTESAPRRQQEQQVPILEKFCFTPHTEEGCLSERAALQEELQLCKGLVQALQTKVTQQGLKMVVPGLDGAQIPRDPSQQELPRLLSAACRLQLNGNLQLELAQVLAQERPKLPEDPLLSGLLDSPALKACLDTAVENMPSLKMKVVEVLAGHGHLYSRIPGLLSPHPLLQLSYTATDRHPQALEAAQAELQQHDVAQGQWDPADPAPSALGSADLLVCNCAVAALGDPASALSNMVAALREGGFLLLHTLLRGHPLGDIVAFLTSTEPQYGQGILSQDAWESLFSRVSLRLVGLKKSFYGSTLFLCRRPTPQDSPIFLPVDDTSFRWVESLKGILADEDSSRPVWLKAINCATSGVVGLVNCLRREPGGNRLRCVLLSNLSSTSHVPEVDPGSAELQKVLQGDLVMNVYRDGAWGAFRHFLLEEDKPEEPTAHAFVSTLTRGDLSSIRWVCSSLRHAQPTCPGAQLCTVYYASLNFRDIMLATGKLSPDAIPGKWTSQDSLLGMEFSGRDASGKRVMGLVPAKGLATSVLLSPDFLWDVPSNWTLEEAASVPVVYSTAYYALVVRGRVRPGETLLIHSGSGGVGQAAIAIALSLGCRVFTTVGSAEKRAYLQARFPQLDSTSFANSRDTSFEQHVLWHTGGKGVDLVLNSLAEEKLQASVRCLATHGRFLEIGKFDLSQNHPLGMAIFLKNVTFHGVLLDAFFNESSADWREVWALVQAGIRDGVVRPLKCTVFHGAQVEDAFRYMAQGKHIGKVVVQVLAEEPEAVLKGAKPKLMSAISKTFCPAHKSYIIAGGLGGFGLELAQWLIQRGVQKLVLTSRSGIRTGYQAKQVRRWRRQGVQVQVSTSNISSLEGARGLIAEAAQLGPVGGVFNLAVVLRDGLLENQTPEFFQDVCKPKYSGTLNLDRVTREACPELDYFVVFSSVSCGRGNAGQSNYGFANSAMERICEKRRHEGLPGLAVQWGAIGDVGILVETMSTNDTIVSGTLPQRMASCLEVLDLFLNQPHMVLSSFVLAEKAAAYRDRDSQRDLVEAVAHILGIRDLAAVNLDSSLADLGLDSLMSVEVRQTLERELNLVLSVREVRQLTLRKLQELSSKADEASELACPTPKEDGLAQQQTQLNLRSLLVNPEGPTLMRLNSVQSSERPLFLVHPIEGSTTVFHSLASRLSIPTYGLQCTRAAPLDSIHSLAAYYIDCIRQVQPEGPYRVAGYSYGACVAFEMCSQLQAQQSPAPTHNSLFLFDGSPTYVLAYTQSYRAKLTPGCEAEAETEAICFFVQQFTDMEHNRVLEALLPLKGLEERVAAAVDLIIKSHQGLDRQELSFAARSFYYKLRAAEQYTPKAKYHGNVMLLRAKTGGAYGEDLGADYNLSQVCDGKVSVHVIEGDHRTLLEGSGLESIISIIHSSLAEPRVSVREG
`CC1CCN(c2oc(-c3ccccc3F)nc2C#N)CC1`: the inhibition is 20.3%.
For `Cc1nn(CCOc2ccc(Br)cc2)c(C)c1[N+](=O)[O-]`, the inhibition was 62.3% (active).
In the case of `Nc1c(-c2cccc(Cl)c2)cnn1-c1cccc([N+](=O)[O-])c1`, the inhibition is 51.8% (active).
The figure for `COc1c(C)cc(C(O)c2ncc(-c3cccc(C(F)(F)F)c3)[nH]2)cc1C` (stereo not drawn) is 7.9%.
The figure for `Nc1ccc(N=Nc2ccccc2Cl)c(N)n1` is 12%; for `COc1ccc(Nc2ncc(F)c(N3CCOCC3)n2)cc1` it is -0.3%.
The figure for `O=[N+]([O-])c1cc(Br)c(O)c(/C=N/Nc2nc3ccccc3s2)c1` is 52.5% (active); for `O=S1(=O)C[C@@H](N2CCN(CCO)CC2)[C@H](COCc2ccccc2)N1` it is -9.7%.
As for `COc1ccc(N2CCN(S(=O)(=O)c3cc(Br)cnc3N)CC2)cc1`, the inhibition was -1.1%.
The figure for `COc1ccc(Br)cc1CN(C)CC(=O)Nc1cc([N+](=O)[O-])ccc1OC` is 42.3%; for `O=C(Nc1ccccc1Cl)/C(Cl)=C(\Cl)S(=O)c1ccccc1` (stereo not drawn) it is 73.7% (active).
With `O=C(NCCO)c1cccc(-c2cccc3nccn23)c1` the figure was -6.3%; with `CCOC(=O)[C@H]1[C@H]2COc3ccc(OC)cc3[C@@H]2N2C(=O)c3ccc(F)cc3NC(=O)[C@@]12C`, -4.6%.
With `Cc1nnc(-c2ccc(Oc3ccc(C)c(C)c3)c([N+](=O)[O-])c2)o1` the figure was 21.4%; with `O=C(COC(=O)c1cc([N+](=O)[O-])ccc1NCc1ccccc1)NC1CCCCC1`, 60.7% (active); with `CC1c2nc3ccccc3n2C(CC(=O)NCCCN2CCOCC2)C(=O)N1Cc1ccccc1` (stereo not drawn), -2.2%.
On to `O=C(/C=C/c1ccc([N+](=O)[O-])cc1)NCCSCc1ccco1`, for which the inhibition was 9.8%.
In the case of `COCCCNC(=O)CNC(=O)c1nn(-c2ccc(OC)cc2)c(=O)c2ccccc12`, the inhibition is -6.6%.
Turning to `CN1CCOC1c1ccc(C2OCCN2C)cc1` (stereo not drawn), the inhibition is -6.4%.
Turning to `CCn1c(SCC(=O)Nc2cccc(F)c2)nnc1-c1cc2cc(Br)ccc2o1`, the inhibition is -5.5%.
On to `CC[C@]12c3[nH]c4ccc(Cl)cc4c3CCN1C(=O)[C@@H](CC(=O)NCCN1CCOCC1)C[C@@H]2C(=O)N1CCN(C(=O)C2CC2)CC1`, for which the inhibition is -7.3%.
Turning to `Cc1c(C(=O)NC(C)C2CC3CCC2C3)cccc1[N+](=O)[O-]` (stereo not drawn), the inhibition is 11.2%.
With `O=C1[C@H]2[C@@H](c3ccc(C(F)(F)F)cc3)N[C@]3(CCCN(Cc4ccc(Cl)cc4)C3=O)[C@H]2C(=O)N1Cc1ccccc1` the figure was 41.2%.
Regarding `O=C(/C=C/c1cccc([N+](=O)[O-])c1)N1CCN(Cc2ccccc2)CC1`, the inhibition was 69.8% (active).
As for `Cc1cc(C)c(C2C3=C(Nc4c2c(C)nn4-c2ccccn2)c2ccccc2C3=O)c(C)c1` (stereo not drawn), the inhibition is 68.9% (active).
With `CCCCN(CC(=O)Nc1cccc(S(=O)(=O)N2CCCC2)c1)Cc1nc2ccccc2c(=O)[nH]1` the figure was 8.2%; with `COc1cccc(NC(=O)C2c3cc(OC)c(OC)cc3C(=O)N(C)C2c2cccnc2)c1` (stereo not drawn), -9.1%.
The figure for `O=C(O)c1ccccc1N=N/C(=N/Nc1cc(S(=O)(=O)O)ccc1O)c1ccccc1` is 3.7%; for `CCOc1ccc(Br)cc1S(=O)(=O)Nc1cccc(S(=O)(=O)N(CC)CC)c1` it is 22.7%; for `Cc1ccccc1-c1nc(NC(C)C)nc2cc(-c3ccccc3)sc12` it is 13%.
With `CCOC(=O)CSc1nc(C)c(Oc2ccc(Cl)cc2Cl)c(=O)[nH]1` the figure was -5.3%; with `CCCN1Cc2cccc(C(=O)NCc3ccccc3)c2C1=O`, -0.8%.
Consider `CCN1CCN(c2sc(S(C)(=O)=O)nc2S(=O)(=O)c2ccc(Cl)cc2)CC1`, for which the inhibition was -2.8%.
On to `Cc1ccc(NC2(C#N)C(=O)Nc3ccccc32)cc1` (stereo not drawn), for which the inhibition was -3.6%.
On to `Clc1ccc2c(c1)C1=C(C(c3ccncc3)O2)C(c2ccc(Br)cc2)n2ncnc2N1` (stereo not drawn), for which the inhibition is 71.3% (active).
With `Nc1c(C(=O)O)cnn1-c1ccccc1` the figure was -1.5%.
With `CCc1ccccc1OCC(=O)Nc1nnc(C2CC2)s1` the figure was -9.2%; with `CCCN1Cc2cccc(C(=O)Nc3ccc(S(=O)(=O)N4CCCCCC4)cc3)c2C1=O`, 54.7% (active); with `CC(C)C[C@H](NC(=O)NCCc1ccc(Cl)cc1)C(=O)O`, -6.2%.
With `CC1CCN(c2ccc(C(=O)NCc3ccc4c(c3)OCO4)cc2[N+](=O)[O-])CC1` the figure was 13.7%; with `CC(=O)c1sc(NC(=O)C2=NN(c3ccccc3)C(=O)CC2)nc1C`, -6.4%.
Take `CCCc1cc(-c2nc(-c3ccc(C)cc3)cs2)ccn1`: the inhibition is 56.3% (active).
In the case of `O=S(=O)(Nc1cccc(-n2cnnn2)c1)c1cnc(Cl)c(Cl)c1`, the inhibition is 56.8% (active).
With `Cc1cccc(CN2CCN(Cc3cnn(-c4ccccc4F)c3)CC2CCO)n1` (stereo not drawn) the figure was -8%; with `CC1=C(C)CC2C(=O)N(c3cccc4ccccc34)C(=O)C2C1` (stereo not drawn), 7.3%; with `COc1ccc(-c2cc(NC=O)c3ncc(-c4ccccc4)n3c2)cc1OC`, 28.3%.
For `CC(C)C[C@@H]1Cc2[nH][nH]c(=O)c2[C@H](CCc2ccccc2)O1`, the inhibition was -59.6%.
With `COc1ccc(OC)c(NC(=O)c2cc(-c3cc(F)ccc3OCC3CCCO3)n[nH]2)c1` (stereo not drawn) the figure was 22.4%; with `O=S(=O)(c1cnccc1N1CCN(/N=C/c2ccc(Br)cc2)CC1)N1CCCCC1`, 31.4%.
With `N#Cc1c(/N=C/N2CCCC2)oc(-c2ccccc2)c1-c1ccccc1` the figure was 27.6%; with `CCOC1=C2[C@H]([C@H]3C(=O)N(c4ccccc4)C(=O)[C@H]3C1)[C@@H](c1ccccc1)N(S(=O)(=O)c1ccc(C)cc1)[C@H]2c1ccccc1`, 69.2% (active).
The figure for `COc1ccc(-c2ccc(OC(=O)NC3CCS(=O)(=O)C3)cc2)cc1` (stereo not drawn) is -3.8%; for `CN(C)CCNc1ccc(-c2n[nH]c(=O)c3ccccc23)cc1[N+](=O)[O-]` it is -2.9%.
Regarding `Fc1ccc(-n2c(Cc3ccccc3)nnc2SCc2nc(-c3ccc(Cl)cc3)no2)cc1`, the inhibition is 52.6% (active).
Turning to `CCc1nc2c(OCc3ccc(Cl)cc3Cl)cccn2c1N(C)C(=O)C(C)C`, the inhibition was 9.4%.
Consider `Cc1cc(C(=O)N/N=C/c2cc([N+](=O)[O-])cc(C)c2O)n[nH]1`, for which the inhibition is 65.7% (active).
As to `CCC1CCCCN1CCCNC(=O)c1cc2c(Cl)nc3ccccc3c2s1` (stereo not drawn), the inhibition is -5.7%.
With `CN(C)C(CNC(=O)Cc1ccc([N+](=O)[O-])cc1)c1ccccc1` (stereo not drawn) the figure was 3.9%.
As for `NS(=O)(=O)c1cccc(NC(=O)COC(=O)c2cc([N+](=O)[O-])ccc2N2CCCC2)c1`, the inhibition was 26.9%.
The figure for `Cc1noc(C)c1S(=O)(=O)N(C)C[C@H]1OCCCC[C@@H](C)Oc2ccc(NC(=O)CCCN(C)C)cc2C(=O)N([C@H](C)CO)C[C@@H]1C` is -10.2%; for `CC[C@]12c3[nH]c4ccc(OC)cc4c3CCN1C(=O)C(CC(=O)NCc1ccco1)C[C@@H]2C(=O)N1CCN(C(=O)C2CC2)CC1` (stereo partly drawn) it is -7.3%; for `Cc1ccc(S/C(=N\S(=O)(=O)c2ccc(Cl)cc2)c2ccccc2)cc1` it is 57.1% (active).
On to `O=C(N=C1SC2CS(=O)(=O)CC2N1c1ccccc1)c1ccccc1` (stereo not drawn), for which the inhibition is 8.4%.
With `Cc1ccc2c(c1)NC(=O)[C@@]1(C)[C@@H](c3ccccc3)[C@H]3COc4ccc(Cl)cc4[C@@H]3N1C2=O` the figure was 15.6%; with `COc1ccc(S(=O)(=O)N(CCCN2CCCC2=O)Cc2cc3c(C)ccc(C)c3[nH]c2=O)cc1`, -3%; with `Cc1nc2c(OCc3ccc(Cl)cc3Cl)cccn2c1N(C)CC1CC1`, 57.2% (active).
With `COc1ccc(/C=C/C(=O)c2cc(Br)ccc(=O)c2O)cc1` the figure was 6.9%.
In the case of `CCOc1cc(/C=C(/C#N)c2ccc(Cl)cc2)cc(Cl)c1OCC(=O)O`, the inhibition was 53.1% (active).
With `COCCCN1C(=O)C(CC(=O)NCc2cccs2)CC(C(=O)N2CCOCC2)=C1C` (stereo not drawn) the figure was -5.4%; with `O=C(Cn1nnc2ccccc2c1=O)Nc1cc(C(F)(F)F)ccc1N1CCOCC1`, 5.9%.
The figure for `CCCCOc1ccc(C(=O)N/C(=C/C=C/c2ccccc2)C(=O)N2CCOCC2)cc1` is 4.3%.
As for `O=C(NCCCn1ccnc1)C(=O)NCC1OCCN1S(=O)(=O)c1cc(F)ccc1F` (stereo not drawn), the inhibition was -10.1%.
With `O=C(COc1ccc(Cl)cc1)NCCC1=CCCCC1` the figure was 15.7%; with `CC(C)c1ccc2c(c1)c(SC(C)(C)C)c(CC(C)(C)C(=O)O)n2Cc1ccc(Cl)cc1`, 80.4% (active).
The figure for `CC[C@]12c3[nH]c4ccc(Cl)cc4c3CCN1C(=O)[C@@H](CC(=O)NCCCOC)C[C@@H]2C(=O)N1CCN(C(=O)C2CC2)CC1` is -5.2%.
The figure for `COc1ccccc1-n1cnc2cc(NS(=O)(=O)c3ccccc3)ccc21` is 0.1%; for `O=C(Nc1ccccc1)c1ccc2nsnc2c1` it is -6.4%.
Regarding `Cc1ccccc1CSc1nnc(-c2ccccn2)n1N`, the inhibition is -5.3%.
The figure for `Cn1cc(S(=O)(=O)N2CCC(Cc3ccccc3)CC2)c(=O)n(C)c1=O` is -7.6%.
With `COc1ccc(C2CC(=O)n3c(nc4ccccc43)S2)cc1OC` (stereo not drawn), the inhibition is -161%.
For `COCC(=O)N(C)C[C@H]1Oc2cc(Br)ccc2S(=O)(=O)N([C@H](C)CO)C[C@H]1C`, the inhibition is -6%.
With `Oc1c(Cl)cc(Cl)c(Cl)c1Cc1c(O)c(Cl)cc(Cl)c1Cl`, the inhibition is 83.7% (active).
Turning to `O=C(NCc1ccco1)/C(=C/c1ccco1)NC(=O)c1ccccc1`, the inhibition was -4.1%.
Consider `C#CCN(C[C@H]1[C@H](OC(=O)NC2CCCC2)[C@H](OC(=O)NC2CCCC2)C[C@H]2C(=O)N(c3ccccc3)C(=O)[C@@H]12)S(=O)(=O)c1ccc(C)cc1`, for which the inhibition is 69.1% (active).
The figure for `Cc1cc(C(F)F)nn1CC(=O)NC1CCCCCC1` is -5.3%; for `Cc1ccc(C)c(Cn2nnc3c(=O)[nH]c(C(=O)Nc4ccc(F)cc4)nc32)c1` it is 3.8%; for `CCCCN1C(=O)CCC(C(=O)O)C1c1ccc(OC)cc1` (stereo not drawn) it is -7.9%.
As to `O=C(c1ccc(Oc2ccc(Cl)cc2)c([N+](=O)[O-])c1)N1CCCC1`, the inhibition was -19.7%.

The inhibition is the change of the read-out against control, counted positive when it falls.
